Screening data deposited in PubChem by National Center for Advancing Translational Sciences (NCATS).
Shiga toxin inh: A qHTS for Small Molecule Inhibitors of Shiga Toxin; Vero cells, Shiga toxin protein synthesis inhibition reporter; actives 9.2% (n = 290,000); inhibition, % at 38.7 µM; in the data active = inhibition mostly above about 28%, no sharp cut-off; inactive = mostly below about 43%; note: 0% is about no effect
HCV inhibitor: qHTS Assay for Inhibitors of Hepatitis C Virus (HCV); Huh7.5.1 HCVcc-Cre infection, luciferase reporter, 44 h; Potency, µM (series often up to 41.8 µM), without a hit: top-dose activity change, negative = inhibition, actives largely listed as inhibitors; actives 3.4% (n = 340,000); AID 651820, 2012; note: potency is the fitted concentration of half-maximal effect; % is set by controls: 0 for no effect and ±100 for the full control effect
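Infectious HCV cell culture screen: compound-treated cells (1,000/well, pre-plated 4 h) are infected with HCVcc-Cre at roughly 0.5 moi and grown 44 h. Infection is quantified by luciferase signal after 15 min substrate incubation at room temperature.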
CHX counter: Cycloheximide Counterscreen for Small Molecule Inhibitors of Shiga Toxin | cell reporter, cycloheximide protein synthesis inhibition counterscreen | max response, % | actives 12% (n = 300,000); in the data active = max response mostly above about 13%, no sharp cut-off; inactive = mostly below about 14%; note: read at 38.3 µM for the half of the compounds with a filed dose; 0% is about no effect
Pf growth 96h: Primary qHTS for delayed death inhibitors of the malarial parasite plastid, 96 hour incubation | P. falciparum luciferase reporter growth, 96 h | Potency, µM (series often up to 28.7 µM), for the others: at the top dose activity change, negative = inhibition, hits mostly inhibitors | actives 6.9% (n = 320,000) | AID 504834, 2011; note: potency is the fitted concentration of half-maximal effect; % is set by controls: 0 for no effect and ±100 for the full control effect
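Readout is luminescence from an integrated firefly luciferase in P. falciparum. Red cells, 2% hematocrit and 0.05% parasitemia final, were cultured with compound through two parasite generations (96 hours) at 37 C, 5% CO2.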
HCMV antiviral: qHTS Assay for inhibitors of the human cytomegalovirus (HCMV); HFF cells, HCMV-luciferase reporter, 72 h; stronger effect = lower value; activity change, negative = inhibition, % at 57.5 µM; actives 4.5% (n = 410,000); AID 1259415, 2018; in the data active = activity change below about -60%; inconclusive = no clear call, values can overlap the other calls; inactive = above about -39%; note: % is set by controls: 0 for no effect and ±100 for the full control effect
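Screen run at 2 compound doses on HFFs infected with reporter HCMV, MOI 1 PFU/cell. Luciferase activity from cell lysates at 72 h post infection gave inhibition relative to buffer-only and Salinomycin wells.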
Pf growth 48h: Primary qHTS for delayed death inhibitors of the malarial parasite plastid, 48 hour incubation; P. falciparum luciferase growth in erythrocytes, 48 h; Potency, µM (highest dose often 28.7 µM), without a hit: top-dose activity change, negative = inhibition, most hits filed as inhibitors; actives 5.9% (n = 310,000); note: potency is the fitted concentration of half-maximal effect; % is set by controls: 0 for no effect and ±100 for the full control effect
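Erythrocytes infected with P. falciparum carrying an integrated firefly luciferase reporter (2% hematocrit, 0.1% parasitemia final) were exposed to compounds in RPMI 1640 with 0.5% Albumax at 37 C, 5% CO2. Growth inhibition was scored as reduced luminescence.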
* = called active by the depositor; ? = inconclusive; / = no result given; [ ] = dose if it differs, or a comment. Shown are actives, neighbours in structure and some others; about 21% of the full set was active somewhere. Unless noted, calls come from the whole dose curve; as a rule, active = well fitted inhibition curve with a large enough effect; inconclusive = small, poorly fitted or top-dose-only effect, or another doubt; inactive = no such curve, though single readings can be large or run the other way.

SMILES	Shiga toxin inh	HCV inhibitor	CHX counter	Pf growth 96h	HCMV antiviral	Pf growth 48h
COc1ccc(NC(=O)CN(C)CC(=O)Nc2ccc(Cl)cc2F)cc1	18.0	?	-2.5	-12.1%	?	10.5%
COC(=O)c1cn(C)c2ccc(S(=O)(=O)N3CCCC3)cc2c1=O	23.7	19.6%	11.0	3.7µM*	-1.6	2.0%
Cc1cccc(N2CC(C)Cn3c2nc2c3c(=O)[nH]c(=O)n2C)c1 (stereo not given)	-7.5	-1.7%	-0.6	0.5%	10.7	-3.3%
Cc1nn(C)c(C(=O)N/N=C/c2cccnc2)c1Cl	-19.8	8.1%	-1.7	?	?	-3.4%
NNC(=O)c1cc(Br)cs1	32.6*	-11.5%	26.0	31.6%	19.3	19.3%
COC(=O)c1cccc(NC(=O)C2COc3ccccc3O2)c1C (stereo not given)	53.9	4.0%	19.6	27.6%	28.6	25.2%
C=C1N(S(=O)(=O)C(F)(F)F)CCC12CN(S(=O)(=O)c1ccc(C)cc1)c1ccccc12 (stereo not given)	/	/	/	/	-70.4*	/
Cc1ccc(S(=O)(=O)Nc2nc3c(s2)C(=O)CC(C)(C)C3)cc1	-14.8	23.0%	8.6	?	16.7	9.0%
N#Cc1cc(-c2ccccc2)nc(Oc2ccc(Cl)cc2)n1	-1.1	?	-4.5	?	-18.9	-32.2%
O=C(Nc1nnc(C23CC4CC(CC(C4)C2)C3)s1)c1ccco1	53.2*	9.8%	35.2*	-30.4%	76.3	200.5%
O=[N+]([O-])c1ccc(C2(O)CN(c3ccccc3)C3=[N+]2CCS3)cc1 (stereo not given)	30.8	?	0.4	-29.6%	28.0	-26.9%
CC(C)[C@H](NC(=O)[C@H](CC(=O)O)NC(=O)[C@H](CCCCN)NC(=O)[C@@H](N)CCCN=C(N)N)C(=O)N[C@@H](Cc1ccc(O)cc1)C(=O)O	-10.4	6.0%[8.37 µM]	-4.1	-11.4%	/	4.8%
Cc1cc(/C=C(\C#N)c2nc3ccccc3[nH]2)c(C)n1C	67.1*	?	23.4*	-99.0%	74.0	-22.0%
CCOc1ccc(NC(=O)c2ccc3c(SCC(=O)O)c4c(nc3c2)CCC4)cc1	/	/	/	/	-9.2	/
COC(=O)c1cccc(NC(=O)C2COc3ccccc3O2)c1 (stereo not given)	66.0*	?	32.9*	/	29.8	146.8%
CC(=O)N(C)c1ccc(NS(=O)(=O)Cc2ccccc2)cc1	62.8*	-5.7%	26.9*	?	8.6	55.9%
CCN(CC)Cc1c(O)ccc2c(=O)c(-c3ccccc3)coc12	/	-12.2%	31.0*	-27.1%	-8.6	53.8%
O=C(Cc1cn2ccsc2n1)OCc1ccccc1	62.5*	8.2%	26.7*	/	7.8	19.8%
CCOC(=O)C1CCCN(S(=O)(=O)c2cc(Br)cc3c2N(C(=O)C2CC2)CC3)C1 (stereo not given)	-27.4	1.3%	1.8	35.8%	30.7	3.29µM*
CCOC(=O)c1ccc(-c2ccc3[nH]c4ccccc4c(=O)c3c2)cc1F	-8.6	10.8%	0.4	5.22µM*	-3.9	?
CN(C)C(=O)c1ccc(NC(=O)Cn2nnnc2-c2ccccc2F)cc1	/	/	/	/	-19.8	/
NC(=O)c1ccccc1NC(=O)CC12CC3CC(CC(C3)C1)C2	/	-25.8%	-3.1	9.28µM*	-39.2	-11.0%
COc1ccc(NC(=O)C2CCCC2)cc1S(=O)(=O)N1CCOCC1	/	0.8%	/	-16.4%	-4.3	-7.8%
CCOC(=O)c1cn(-c2ccccc2)nc1-c1cccnc1	50.2*	10µM*	36.6*	?	41.2	83.4%
CCN(CC(=O)Nc1ccc2c(c1)OCCO2)S(=O)(=O)c1ccccc1	37.2*	-4.2%	23.9*	-6.1%	10.8	41.3%
SMILES	Shiga toxin inh	HCV inhibitor	CHX counter	Pf growth 96h	HCMV antiviral	Pf growth 48h
Cc1cccc(-c2noc(CCc3ccccc3)n2)c1	80.6*	-15.9%	39.6*	7.5%	-22.8	/
COC(=O)c1ccc(C2C(C#N)=C(N)Oc3cc(O)ccc32)cc1 (stereo not given)	2.3	23.0%	7.4	40.3%	50.1	-6.0%
Cc1ccccc1NC(=S)N(Cc1ccccc1)Cc1cccnc1	-12.8	-1.8%	11.2	-5.0%	3.1	?
CC(=O)c1sc(NC(=O)COc2ccc(C(C)C)c(C)c2)nc1C	-5.7	2.51µM*	1.6	-18.9%	-37.6	-1.9%
COc1cc(NC(=O)c2ccc(Cl)cc2)c2ncccc2c1	-2.5	?	2.4	51.4%	34.2	29.3%
NC(=O)c1ccccc1NC(=O)CCc1ccccc1	52.3	-3.9%	28.5*	77.9%	35.7	/
COC(=O)c1ccc(C2C(C#N)=C(N)Oc3cc(N)ccc32)cc1 (stereo not given)	-15.1	14.7%	1.7	11.7µM*	17.7	-21.0%
Cc1ccc(S(=O)(=O)c2nc(S(=O)(=O)c3ccc(C)cc3)c(NCCCOC(C)C)s2)cc1	/	/	/	/	-6.0	/
O=C(c1cccc2ccccc12)N1CCN(c2ccc([N+](=O)[O-])c(NCc3ccco3)c2)CC1	-15.2	?	1.6	85.5%	?	?
COC(=O)[C@H]1[C@H](CO)[C@H]2Cn3c(ccc(Br)c3=O)[C@@H]1N2S(=O)(=O)c1cn(C)cn1	/	/	/	/	-10.0	/
O=C(COc1ccc2c3c(c(=O)oc2c1)CCCC3)N1CCN(c2ccc(F)cc2)CC1	32.7	10µM*	-1.4	-22.0%	0.0	3.6%
CN(C)c1ccc(C(O)c2cc3ccccc3s2)cc1 (stereo not given)	/	-12.1%	/	/	121.7	/
COc1cc(C(=O)NCc2ccc(S(N)(=O)=O)cc2)ccc1OCC(=O)Nc1cccc(C(F)(F)F)c1	/	?	/	-16.7%	-21.0	10.1%
Cc1ccc(OCc2nnc(NC(=O)c3ccco3)s2)c(C)c1	-13.8	20.8%	-2.6	1.85µM*	-105.2*	-3.2%
O=C(CCN1C(=O)c2ccccc2C1=O)C1=NN[C@@H]2C(=O)N(c3ccc4c(c3)OCCO4)C(=O)[C@H]12	17.8	7.6%	-1.9	0.5%	?	15.7%
O=C(c1ccccc1Cc1ccccc1)N1CCN(S(=O)(=O)c2ccccc2)CC1	-9.9	0.3%	1.3	?	4.4	-27.6%
